Experimental data published in PubChem BioAssay (EPA / NIEHS).
Inconclusive results are not listed. Active and inactive are the calls of the source. Rule for the calls: active = hit-call score of the fitted dose curve at least 0.9, where 1 is the maximum; inconclusive = response in the unintended direction; inactive = score below 0.9.

Test: ATG_M_32_TRANS: Attagene TRANS-FACTORIAL HepG2 Assay for M32 Transcription Factor (Internal Marker) (AID 2282984)
Conditions: HepG2 Attagene TRANS M32 internal marker reporter
Experimental: ATG_TRANS is a cell-based, multiplexed-readout assay that uses HepG2, a human liver cell line, with measurements taken at 24 hours after chemical dosing in a 24-well plate.ATG_M_32_TRANS is one of 30 assay component(s) measured or calculated from the ATG_TRANS assay. It is designed to make measurements of mRNA induction, a form of inducible reporter, as detected with fluorescence intensity signals by Reverse transcription polymerase chain reaction (RT-PCR) and Capillary electrophoresis technology.Data from the assay component ATG_M_32_TRANS was analyzed into 1 assay endpoint. This assay endpoint, ATG_M_32_TRANS, was analyzed in the positive analysis fitting direction relative to DMSO as the negative control and baseline of activity. Using a type of inducible reporter, measures of mRNA for gain-of-signal activity can be used to understand the background control at the transcription factor-level as they relate to the gene . Furthermore, this assay endpoint can be referred to as a secondary readout, because this assay has produced multiple assay endpoints where this one serves a background control function. To generalize the intended target to other relatable targets, this assay endpoint is annotated to the background measurement intended target family, where the subfamily is internal marker.
Human liver HepG2 cells are transiently transfected with multiple reporter transcription units (MRTUs) in 6-well plates using FuGene 6 reagent (Roche; 3 ml FuGene/1 mg DNA). The MRTU constructs are regulated by a cis-regulating element (promoter). […] A major difference between the CIS and TRANS system is that in CIS activities of endogenous TFs are measured, whereas the TRANS assay evaluates changes in activities of exogenous, chimeric NR-Gal4 proteins. […] At the end of 24 hour incubation, total RNA was isolated using TriZol reagent (Invitrogen). The isolated RNA is then reverse-transcribed using oligo(dT) primer and Mo-MLV reverse transcriptase (Invitrogen) with DNAse I (Ambion) treatment for 30 min. The one-tenth of the produced cDNA was amplified by PCR using Taq DNA polymerase (Invitrogen) and two reporter sequence-specific primers. The PCR products were fluorescently labeled by primer extension with 6-arboxyfluorescein (6-FAM) 5'-labeled reporter sequence-specific primer (2 min at 95 C, 20 s at 68 C and 10 min at 72 C) and these products were digested with 5U of HpaI (New England Biolabs) for 2h at 37 C. The fragments were purified using Qiaquick PCR columns (Qiagen), analyzed on an ABI 3130xL genetic analyzer (Applied Biosystems) with peak positions identified by using a set of X-rhodamine (ROX)-labeled MapMarker1000 molecular weight standards (BioVentures). The raw capillary electrophoresis data was processed using Attagraph software (Attagene).

outcome, inactive:
c1ccc(C[n+]2cccc3ccccc32)cc1
CC(C)(C)c1cc(/C=C2\SC(N)=NC2=O)cc(C(C)(C)C)c1O
CCCCCCCCOC(=O)c1cc(O)c(O)c(O)c1
O=CCCCC=O
O=C(Nc1ccc(Cl)cc1)Nc1ccc(Cl)c(Cl)c1
Cc1ccc2oc(CN(Cc3ccccc3)C(=O)Nc3c(F)cc(F)cc3F)c(-c3ccc(Cl)cc3)c2c1
Cc1cc2c(cc1C(F)(F)F)N(C(=O)Nc1ccc(Oc3cccnc3C)nc1)CC2
CCN(Cc1cccnc1)C(=O)c1cccc(Cl)c1[C@]1(C)C(=O)N(Cc2ccc(OC)cc2OC)c2ccc(Cl)cc21
O=C=NCCCCCCN=C=O
CCO[Si](CCCNC(N)=O)(OCC)OCC
CCCCCCCCCCCC[N+](C)(C)C
c1ccc2ccccc2c1
CC[C@H](NC(=O)c1cc(F)ccc1NS(=O)(=O)c1cccc2cccnc12)c1ccccc1
CC1(C)NC(=O)N(c2ccc([N+](=O)[O-])c(C(F)(F)F)c2)C1=O
CC(C)(c1cc(Br)c(O)c(Br)c1)c1cc(Br)c(O)c(Br)c1
CC(O)CC(C)(C)O (stereo not given)
CCCCCCCCCC(=O)O
OCCO
CC(C)(C)c1csc(-c2cc3cc(OCc4ccccc4CC(=O)O)ccc3o2)n1
CCCCCCCCCCCCO
O=C1c2ccccc2C(=O)N1CCc1noc(-c2ccc(CN3CCCCCC3)s2)n1
CN1C(=O)N(c2ccccc2Br)Cc2cnc(Nc3ccc4c(c3)OCC(CO)O4)nc21 (stereo not given)
C[C@]12CC[C@@H]3c4ccc(O)cc4CC[C@H]3[C@@H]1CCC2=O
CN1C(=O)CC[C@H]1c1cccnc1
Oc1ccccc1
CC/C(=C(/CC)c1ccc(O)cc1)c1ccc(O)cc1
O=C1O[C@H]([C@@H](O)CO)C(O)=C1O
C[C@]12CC[C@@H]3c4ccc(O)cc4CC[C@H]3[C@@H]1CC[C@H]2O
Cc1cn([C@H]2C[C@H](N=[N+]=[N-])[C@@H](CO)O2)c(=O)[nH]c1=O
COCC(C)OCC(C)OCC(C)O (stereo not given)
O=C1CCC(C2CCCCC2)CC1
COc1cccc([C@H](O)C2CCN(CCc3ccc(F)cc3)CC2)c1OC
NCc1cccc(C2CCN(C(=O)c3ccc(C#Cc4ccccc4F)o3)CC2)c1
CC[C@@H]1C[C@H](N(Cc2cc(C(F)(F)F)cc(C(F)(F)F)c2)C(C)=O)c2cc(C(F)(F)F)ccc2N1C(=O)OC(C)C
Oc1ccc2ccccc2c1
CC(=O)N1CCN(c2ccc(OC[C@H]3CO[C@](Cn4ccnc4)(c4ccc(Cl)cc4Cl)O3)cc2)CC1
CCCCCCCCOc1ccc(C(=O)c2ccccc2)c(O)c1
O=C(O)c1ccccc1-n1cc(C(=O)O)c(=O)c2cc(Nc3c(F)cc(F)cc3Cl)c(Cl)cc21

AC50, active:
CCCCCCCCCCCO 166 µM
CN(C[C@@H](CC[N+]12CCC(C3CCCCC3)(CC1)CC2)c1ccc(Cl)c(Cl)c1)C(=O)c1cc(C(F)(F)F)cc(C(F)(F)F)c1 18.4 µM
